Values without a mark were called inactive. Active and inactive are the calls of the source.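 Rule for the calls: active = activity change under -35% in any replicate well, with more than 20 beads read in that well; inactive = the rest.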
target: Caspase recruitment domain-containing protein 9 (Homo sapiens) + E3 ubiquitin-protein ligase TRIM62 (Homo sapiens) (UniProt Q9H257+Q9BVG3); assay: CARD9/TRIM62 protein interaction inhibitors – cell lysate, HEK293FT lysates, Luminex bead ELISA, primary screen (AID 1259341); conditions: PE fluorescence, active compounds read low, concentration not given here;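 note: PE anti-Flag signal of Flag-CARD9 captured by myc-TRIM62 beads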
Sequence (Q9BVG3 whole entry, looked up, the tested form may be a part): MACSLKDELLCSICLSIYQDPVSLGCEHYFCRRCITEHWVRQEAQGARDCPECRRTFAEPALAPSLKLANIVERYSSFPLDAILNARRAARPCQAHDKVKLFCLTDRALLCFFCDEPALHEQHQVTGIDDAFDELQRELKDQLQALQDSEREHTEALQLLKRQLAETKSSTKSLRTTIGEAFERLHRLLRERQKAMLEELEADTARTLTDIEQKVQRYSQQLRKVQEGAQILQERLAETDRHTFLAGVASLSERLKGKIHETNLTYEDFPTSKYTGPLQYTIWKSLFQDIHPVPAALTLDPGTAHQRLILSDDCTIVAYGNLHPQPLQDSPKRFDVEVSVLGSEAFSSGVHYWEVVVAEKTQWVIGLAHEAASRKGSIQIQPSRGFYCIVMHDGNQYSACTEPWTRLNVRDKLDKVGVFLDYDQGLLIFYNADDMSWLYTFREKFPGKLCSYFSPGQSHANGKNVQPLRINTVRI
Sequence (Q9H257 whole entry, looked up, the tested form may be a part): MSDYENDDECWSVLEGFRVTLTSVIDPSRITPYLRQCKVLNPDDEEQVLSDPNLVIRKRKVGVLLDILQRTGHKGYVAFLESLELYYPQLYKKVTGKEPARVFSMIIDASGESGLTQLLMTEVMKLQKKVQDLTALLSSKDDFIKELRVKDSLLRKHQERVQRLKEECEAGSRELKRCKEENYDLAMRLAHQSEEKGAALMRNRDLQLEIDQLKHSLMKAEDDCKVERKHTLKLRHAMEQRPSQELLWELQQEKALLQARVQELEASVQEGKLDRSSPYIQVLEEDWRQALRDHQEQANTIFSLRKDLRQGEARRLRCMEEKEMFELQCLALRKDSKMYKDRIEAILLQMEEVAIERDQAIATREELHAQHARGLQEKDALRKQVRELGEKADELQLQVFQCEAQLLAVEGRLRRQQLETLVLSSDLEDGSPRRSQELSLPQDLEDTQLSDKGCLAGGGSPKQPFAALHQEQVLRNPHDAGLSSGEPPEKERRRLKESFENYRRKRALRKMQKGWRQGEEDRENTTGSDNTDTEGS

Row | Structure (SMILES) | activity change, negative = inhibition
1 | NC(=O)c1ccc(CN2C(=O)C3(CCNCC3)Nc3ccccc32)cc1 | -4.33%
2 | COC[C@]1(O)CCN(C(=O)CCN(C)S(C)(=O)=O)CC1(C)C | -0.387%
3 | Nc1ccc(-c2cccc(CN3CCCC3)c2)cc1 | -3.56%
4 | O=C(CCN1CCOCC1)c1ccc2c(c1)OCCO2 | 10.8%
5 | O=C(Nc1ccc2c(c1)nc1n2CCN(C2CCCCC2)C1)c1ccco1 | -2.69%
6 | O=C(CCCN1C(=O)NC2(CCCC2)C1=O)Nc1ccc(F)cc1 | 23.8%
7 | O=C(NCc1ccco1)c1ccc(S(=O)(=O)N2CCOCC2)cc1 | 19.9%
8 | Cc1ccc(C2CC(=O)C3=C(C2)Nc2ccccc2NC3c2cccnc2)cc1 (stereo unspecified) | -0.28%
9 | Cc1ccc(-c2nnc(-c3nc(Nc4nc5ccccc5s4)c4ccccc4n3)o2)cc1 | -10.3%
10 | Cn1nnnc1SCCNCc1ccc(-c2cccc(C(F)(F)F)c2)o1 | -0.39%
11 | O=C1c2ccccc2-c2nc3ccccc3nc21 | -4.55%
12 | O=[N+]([O-])c1cccc(-c2nnc3ccc4ccccc4n23)c1 | -7.69%
13 | Cc1ccc2c(c1)C(N1CCCC1=O)CC(c1ccco1)N2 (stereo unspecified) | 5.12%
14 | Cc1ccc(Nc2nc(C(=O)Nc3ccc(Br)cc3)nc3ccccc23)cc1 | 4.69%
15 | Clc1ccc2nc(CN3CCCCCC3)cn2c1 | 5.28%
16 | NC(=O)C1(N2CCCCC2)CCN(c2ncc(NC(=O)c3ccccc3)cc2C(=O)O)CC1 | -57.3% (active)
17 | CCOc1ccccc1NC(=O)N1CCCC(c2nccn2CCOC)C1 (stereo unspecified) | -5.04%
18 | O=C(Nc1nc(-c2ccco2)c(-c2ccco2)s1)C1CCC1 | -9.96%
19 | CN(C)c1ccc(CN2C[C@H]3CC[C@@H]2CN(C(=O)c2ccncc2)C3)cn1 | 1.51%
20 | N#Cc1sc2nc(-c3ccccc3)cc(-c3ccco3)c2c1N | 2.21%
21 | CCCN1CCc2nc(SCc3nc(-c4ccc(OC)cc4OC)oc3C)[nH]c(=O)c2C1 | -0.271%

Source: PubChem BioAssay AID1259341 (Broad Institute, 2017)
